An excerpt weighted towards active compounds, which were near 18% of everything screened.
DT40 TDP1 CPT – DT40-hTDP1 cell growth loss with CPT; chicken DT40 Tdp1-/-;hTDP1 cells + 20 nM CPT, ATP luminescence, 48 h; Potency, µM (top dose mostly 46.2 µM), for inactives: top-dose activity change, negative = growth inhibition, most hits filed as inhibitors; actives 12% (n = 420,000); further: potency means the concentration at half of the fitted maximal effect; nearly all actives have a fitted effect of over 55% in size
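Cell growth measured by CellTiter-Glo luminescence after a minimum 48 h, 37 C compound exposure with 20 nM CPT in Tdp1-knockout DT40 cells stably expressing hTDP1, seeded 400/well; qHTS titration format.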
LDHA block – inhibitors of human lactate dehydrogenase A; P00338; purified LDHA, NADH/diaphorase-resazurin fluorescence; hits give low values; activity change, % (values are at about 110 or 230 µM); actives 0.15% (n = 480,000); AID 1347041; in the data active means activity change below about -30%; inconclusive means mostly about -25% to -30%;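 further: plate controls were DMSO wells for no effect and wells without enzyme for full effect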
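Human LDH5 at 2 nM final in Tris HCl pH 7.4 with 0.06 mM NADH and 0.2 mM pyruvate, reacted 5 minutes at room temperature. Remaining NADH coupled via diaphorase/resazurin; resorufin fluorescence read at 0 and 20 minutes, normalized to enzyme-free and DMSO wells.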
IL1B secr inh – inflammasome signaling inhibition, IL-1 beta readout; THP-1 LPS/ATP IL-1B secretion, AlphaLISA, 16 h; hits give low values; activity change, % at 57.5 µM; actives 4.7% (n = 360,000); AID 743279; in the data active means activity change below about -50%; inconclusive means mostly about -30% to -49%
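THP-1 cells pretreated 1 hr with compounds (up to 57.5 uM final), then stimulated with LPS (250 ng/mL final) plus ATP (1.25 mM final); secreted IL-1B measured by AlphaLISA after 16 hr, decreased signal indicating inhibition.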
TDP1 cell noCPT – qHTS for Inhibitors of human tyrosyl-DNA phosphodiesterase 1 (TDP1): qHTS in cells in absence of CPT; actives 15% (n = 420,000); AID 686978, 2013; DT40 Tdp1-/- hTDP1 cells, no CPT, ATP luminescence, 48 h; Potency, µM (highest dose often 46.2 µM), inactives show top-dose activity change, negative = growth inhibition, most hits filed as inhibitors; further: potency means the concentration at half of the fitted maximal effect; nearly all actives have a fitted effect of over 55% in size
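Stably hTDP1-transfected Tdp1-null chicken DT40 cells were treated with library compounds minus camptothecin and grown for at least 48 hr at 37 °C, after which cellular ATP was quantified by luminescence.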
RORg inh – blocks mouse ROR gamma transcriptional activity; Drosophila S2 Gal4-RORgamma UAS-luciferase reporter, 20 h; Potency, µM (highest dose often 53.6 µM), for inactives: at the top dose activity change, negative = inhibition, most hits filed as inhibitors; actives 5.4% (n = 310,000); AID 2551; further: potency means the concentration at half of the fitted maximal effect; nearly all actives have a fitted effect of over 60% in size
Target sequence (P51450 whole entry, looked up, the tested form may be a part): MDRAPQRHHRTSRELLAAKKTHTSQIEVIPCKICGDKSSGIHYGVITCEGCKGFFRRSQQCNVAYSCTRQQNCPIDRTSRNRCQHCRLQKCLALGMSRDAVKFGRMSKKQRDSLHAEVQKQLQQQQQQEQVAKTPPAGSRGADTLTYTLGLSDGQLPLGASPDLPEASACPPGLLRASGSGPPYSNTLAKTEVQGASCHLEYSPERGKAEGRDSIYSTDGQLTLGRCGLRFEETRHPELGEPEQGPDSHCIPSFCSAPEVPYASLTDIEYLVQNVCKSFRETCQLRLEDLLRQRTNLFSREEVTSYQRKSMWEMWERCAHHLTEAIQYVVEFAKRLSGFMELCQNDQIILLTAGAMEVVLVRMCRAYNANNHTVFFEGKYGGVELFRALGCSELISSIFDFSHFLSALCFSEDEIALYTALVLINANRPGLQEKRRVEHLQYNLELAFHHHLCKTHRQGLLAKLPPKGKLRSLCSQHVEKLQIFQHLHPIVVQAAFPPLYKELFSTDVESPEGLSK
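Luciferase reporter read in Schneider cells carrying Gal4-RORγ (mouse) and UAS-Photinus luciferase; cells given compound 1 h before 700 uM copper sulfate induction, then incubated 20 h at ambient temperature.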
VP16 counter – inhibits Gal4-VP16 luciferase reporter, ROR gamma counter-screen; Potency, µM (series often up to 53.6 µM), inactives show top-dose activity, negative = inhibition, most hits filed as inhibitors; actives 3.5% (n = 310,000); Drosophila S2 Gal4-VP16 UAS-luciferase, luminescence, 20 h;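 further: Gal4-VP16 expression switched on by copper sulfate through the metallothionein promoter; potency means the concentration at half of the fitted maximal effect; nearly all actives have a fitted effect of over 50% in size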
Starred values were filed as active, the others as inactive; ? = inconclusive; . = not tested or not shown; [ ] = another dose, or the depositor's remark. Unless noted, the call rests on the fitted dose curve; in most records, active means well fitted curve in the direction sought with a large enough effect; inconclusive means small, poorly fitted or top-dose-only effect, or another doubt; inactive means no such curve, though single readings can be large; an effect the other way counts as inactive or inconclusive. Unless noted, on the % scale 0 is the no-effect control and ±100 the full control effect.

SMILES | DT40 TDP1 CPT | LDHA block | IL1B secr inh | TDP1 cell noCPT | RORg inh | VP16 counter
COc1ccc(-c2nc3cc(NC(=O)c4ccccc4)ccc3o2)cc1 | . | -39* | . | . | . | .
C#CCNC(=O)c1ccccc1NCC(=O)NC(=O)NCc1ccccc1 | . | 7 | . | . | . | .
COc1ccccc1-c1csc(Nc2ccc(Oc3ccccc3)cc2)n1 | 18µM* | -10 | 7 | ? | . | .
CCCC(=O)Nc1ccc2c(c1)nc(CN1CCN(C(=O)OCC)CC1)n2CC | 3.7µM* | 0 | 75 | 2.3µM* | 5% | 1%
c1ccc(-c2nnn(Cc3csc(-c4ccccc4)n3)n2)cc1 | . | -11 | . | . | . | .
Cc1ccc(-n2[nH]c(C)c(C=NC34CN5CN(CN(C5)C3)C4)c2=O)cc1C | 9.2µM* | -1 | -3 | 21µM* | -27% | 5%
CCN(CC)S(=O)(=O)c1ccc(-c2cn3cc(Cl)ccc3n2)cc1 | ? | -1 | 2 | 18µM* | 13% | ?
Cc1ccc(CNCCN2CCCC2)cc1 | . | -5 | . | . | . | .
COc1ccc2c(CCNC(=O)C3CCN(c4nc(Cl)nc5nc[nH]c45)CC3)c[nH]c2c1 | . | 4 | . | . | . | .
CCOC(=O)C1=C(C)N=C2SCCC(=O)N2[C@@H]1/C=C/c1ccccc1 | -12% | 3 | -8 | -9% | ? | 1%
Cc1ccc(S(=O)(=O)N(C)C)cc1NC(=O)c1cc(-c2ccco2)nc2ccccc12 | 13µM* | 5 | 14 | 18µM* | -42% | -26%
CC(=O)N1CCN(c2nc(CC(C)C)c3c(c2C#N)CCCC3)CC1 | . | -1 | . | . | . | .
S=c1[nH]cc(Cc2ccccc2)s1 | 12% | -4 | 47 | ? | 13µM* | ?
COCCn1c(=N)c(C(=O)NCC2CCCO2)cc2c(=O)n3ccccc3nc21 (stereo unspecified) | 4% | 1 | . | -9% | . | .
CCOc1ccccc1C(=O)OCC(=O)Nc1cccc(S(=O)(=O)N2CCCC2)c1 | 21µM* | -7 | 26 | 21µM* | . | .
CC(=O)c1cccc(Nc2c3c(nc4ccccc24)CCC3)c1 | 2.1µM* | -3 | 68 | 2.1µM* | -24% | 1%
Cc1cnc2c(S(=O)(=O)N(C)CC(=O)Nc3cccc(C)c3C)cccc2c1 | . | 3 | . | . | . | .
COc1ccc(-c2nc3cc(C(C)C)ccc3o2)cc1NC(=O)COc1ccc([N+](=O)[O-])cc1 | . | 4 | . | . | . | .
Fc1ccccc1CN1CCc2ccccc2C1 | . | -1 | . | . | . | .
CC(=O)N1c2c(cc(Br)cc2S(=O)(=O)Nc2ccc(OC(F)(F)F)cc2)CC1C (stereo unspecified) | 18µM* | 0 | . | 15µM* | . | .
COc1cccc(NC(=S)NCCc2ccccn2)c1 | 1% | -6 | -2 | 1% | ? | 18µM*
COc1ccc2[nH]cc(C(=O)CNc3nccs3)c2c1 | ? | 0 | . | 7.9µM* | . | .
CN(C(=O)c1ccc2c(c1)C(=O)c1ccccc1-2)C1CCCc2ccccc21 (stereo unspecified) | . | 7 | . | . | . | .
CCOC(=O)C(=CNc1ccc(N2CCOCC2)cc1)C(=O)OCC | ? | 1 | -1 | 16µM* | -2% | 9%
CCOC(=O)N1CCN(c2nc(-c3cccs3)nc3ccccc23)CC1 | 23µM* | 0 | ? | 15µM* | 31% | 7%
SMILES | DT40 TDP1 CPT | LDHA block | IL1B secr inh | TDP1 cell noCPT | RORg inh | VP16 counter
CC1CCN(c2ccc(-c3cccc(NS(=O)(=O)c4cccs4)c3)nn2)CC1 | -8% | -5 | . | -6% | . | .
C=CCOC(=O)C1=C[C@@H](c2ccc(Br)cc2)[C@H](CCCO)[C@@H](OCC)O1 | ? | 3 | 2 | ? | 2% | -11%
CC(OC(=O)c1nn(C)c(=O)c2ccccc12)C(=O)N1CC(=O)Nc2ccccc21 (stereo unspecified) | . | -2 | . | . | . | .
COc1ccc(-c2nc3ncccn3c2Nc2ccccc2C)cc1 | . | 10 | . | . | . | .
CCOC(=O)c1nc2sc(C)c(C)c2c(=O)[nH]1 | -15% | -2 | 7 | -9% | -15% | -9%
COc1ccc(C2=NOC(C(=O)Nc3ccc(C)cc3)C2)cc1OC (stereo unspecified) | -24% | 6 | 3 | -30% | 41% | 11%
CCOC(=O)C1=C[C@@H](C(C)(C)C)N(S(=O)(=O)c2ccc(C)cc2)[C@H]1c1ccc(C)cc1 | 13µM* | -7 | 51 | 12µM* | . | .
CC(=O)NC(c1ccccc1)c1cc(Cl)c2cccnc2c1O (stereo unspecified) | ? | 5 | 87 | ? | 1.4µM* | 1.1µM*
Cc1ccc(/C=C2\SC(=S)N(CCCC(=O)Nc3ccccc3C(=O)O)C2=O)cc1 | -7% | -2 | 26 | 7% | -27% | ?
COCCNc1nc(-c2[nH]c(C)c(C(=O)OC)c2C)cs1 | . | 27 | . | . | . | .
O=C(NCc1ccccc1)C(=O)NCC1COc2ccccc2O1 (stereo unspecified) | 2.9µM* | -1 | 64 | 2.6µM* | -10% | 8%
Fc1ccc(Nc2ncnc3onc(-c4ccc(Cl)cc4)c23)cc1Cl | ? | 5 | . | 18µM* | . | .
CCOc1ccc(-n2ccnc2SCC(=O)N2CCCc3ccccc32)cc1 | ? | -5 | ? | ? | 7.1µM* | ?
CN(C)CCCN(C(=O)c1cc2ccccc2oc1=O)c1nc2c(F)cccc2s1 | -9% | -4 | -21 | -26% | 4% | -5%
CC(=O)n1cc(/C=N/NC(N)=S)c2ccccc21 | ? | -1 | -15 | -102% | 4.5µM* | ?
COC(=O)[C@@H]1C2CC3c4[nH]c5cc(OC)ccc5c4CCN3CC2C[C@H](OC(=O)c2cc(OC)c(OC)c(OC)c2)C1OC (stereo partly specified) | 23µM* | . | . | ? | 19% | 2%
COc1cccc(OCC(=O)N(Cc2nc(-c3ccc(Cl)cc3)no2)C(C)C)c1 | 8.2µM* | 1 | -6 | 23µM* | -19% | 5%
O=C(Cc1csc(-c2ccc(F)cc2)n1)Nc1cccc(S(=O)(=O)NC2=NCCC2)c1 | -3% | 4 | 6 | 12% | . | .
C/C(Cl)=C/C[N+](C)(C/C=C(\C)Cl)Cc1ccccc1 (stereo unspecified) | . | -4 | . | . | . | .
CCC(C)c1ccccc1NC(=O)C(C)N(C)Cc1cccc(OC)c1 (stereo unspecified) | ? | -6 | -6 | 16µM* | 11% | -15%

Assay outcomes (PubChem BioAssay)
